Assay results from PubChem BioAssay (Tox21).
Records with an inconclusive call do not appear. Where a call stands in place of a potency, no number is given. Where a structure was tested more than once in an assay, its records may differ in their call. Active and inactive are the calls of the source. Unless noted, calls come from the whole dose curve.

Columns and labels:
[1] = Nuclear factor erythroid 2-related factor 2/antioxidant responsive element (Nrf2/ARE) small molecule agonists: qHTS cell viability counter screen in human keratinocytes (AID 1919968; active = well fitted curve in the direction sought with a large enough effect in the repeat runs; an effect the other way counts as inactive or inconclusive; note: nearly all actives have a fitted effect of over 55% in size; note: potency is the fitted concentration of half-maximal effect)
Procedure, shortened: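 KeratinoSens cells (HaCaT keratinocytes stably carrying an ARE-luciferase reporter) were seeded at 1,500 cells/well and rested 5 h at 37 C/5% CO2. They were then exposed to compounds in DMSO for 23 h. Viability was read by CellTiter-Fluor fluorescence after 1 h.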

[2] = Nuclear factor erythroid 2-related factor 2/antioxidant responsive element (Nrf2/ARE) small molecule agonists: luciferase reporter gene qHTS assay in human keratinocytes (AID 1919969); note: nearly all actives have a fitted effect of over 35% in size; note: potency is the fitted concentration of half-maximal effect
[3] = target: Gonadotropin-releasing hormone receptor (Homo sapiens) (UniProt P30968); assay: Human gonadotropin-releasing hormone receptor (GnRHR) small molecule agonists, calcium flux assay in GnRHR-HEK293 cells (AID 1920063); note: nearly all actives have a fitted effect of over 35% in size
Procedure, shortened: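 HEK293 cells stably expressing human GnRHR were plated 18 h at 37 °C, loaded with calcium dye 1 h at 37 °C, then given compound in agonist mode; fluorescence (Ex/Em 480/540) read kinetically for 3 min at 1 s intervals.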

[4] = target: KiSS-1 receptor (Homo sapiens) (UniProt Q969F8); assay: Human kisspeptin (KISS1R) small molecule agonists, calcium flux assay in KISS1R-HEK293 cells (AID 1920064; active = well fitted curve in the direction sought with a large enough effect in the repeat runs; an effect the other way counts as inactive or inconclusive)
Procedure, shortened: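 HEK293 cells stably expressing human KISS1R were plated 18 h at 37 °C, loaded with calcium dye for 1 h at 37 °C, then given compound by pin tool. Fluorescence (Ex/Em 480/540) was read kinetically for 3 min.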

[5] = G protein-coupled receptor (GPCR) small molecule agonists, calcium flux assay: HEK293 wild type cell line counter screen (AID 1920065)
Procedure, shortened: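 Cells were plated and cultured 18 h at 37 C/5% CO2, then loaded with calcium dye for 1 h at 37 C. Compounds in DMSO were pin-transferred in agonist mode, and fluorescence (Ex/Em 480/540) was read kinetically for 3 min at 1 s intervals.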

[6] = p53 small molecule agonists, cell-based qHTS assay with human liver microsomes: qHTS cell viability counter screen (AID 1963579); note: nearly all actives have a fitted effect of over 45% in size
Procedure, shortened: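 After the 460/530 nm beta-lactamase read, CellTiter-Glo was added to the same wells and luminescence measured after 30 min at room temperature, giving viability of p53RE-bla cells treated 16 h with compounds plus microsomes and NADPH.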

[7] = p53 small molecule agonists, cell-based qHTS assay with rat liver microsomes: qHTS cell viability counter screen (AID 1963580); note: nearly all actives have a fitted effect of over 45% in size
Procedure, shortened: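 p53RE-bla HCT-116 cells (4,000/well) rested 5 h at 37 C, then given Tox21 compounds in DMSO with rat liver microsomes (0.5 mg/mL final) plus NADPH (0.5 mg/mL final) for 16 h at 37 C. Viability read by CellTiter-Glo luminescence after 30 min at room temperature.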

[8] = p53 small molecule agonists, cell-based qHTS assay: qHTS cell viability counter screen (AID 1963581); note: nearly all actives have a fitted effect of over 45% in size
Procedure, shortened: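 p53RE-bla HCT-116 cells were exposed to compounds for 16 h at 37 C; after the beta-lactamase FRET read in the same wells, CellTiter-Glo was added and luminescence (intracellular ATP) read after 30 min at room temperature.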

[9] = target: 5-hydroxytryptamine receptor 2A (Homo sapiens) (UniProt P28223); assay: 5-hydroxytryptamine receptor 2A (HTR2A) small molecule antagonists, cell-based qHTS assay (AID 1963586); note: nearly all actives have a fitted effect of over 45% in size
Procedure, shortened: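 Antagonist-mode intracellular calcium assay: DOI (4 nM) added after 5 min compound pre-incubation at room temperature to dye-loaded HTR2A-CHO cells. Fluorescence followed for 3 min, sampled every second.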

[10] = target: 5-hydroxytryptamine receptor 2A (Homo sapiens) (UniProt P28223); assay: 5-hydroxytryptamine receptor 2A (HTR2A) small molecule agonists, cell-based qHTS assay (AID 1963587); note: nearly all actives have a fitted effect of over 30% in size
Procedure, shortened: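 HTR2A-CHO cells, plated 18 h at 37 C/5% CO2, dye-loaded 1 h at 37 C; compounds in DMSO added by pin tool (agonist mode). Intracellular calcium flux read as kinetic fluorescence on FDSS over 2 min at 1 s intervals.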

[11] = target: Muscarinic acetylcholine receptor M1 (Homo sapiens) (UniProt P11229); assay: Cholinergic receptor muscarinic 1 (CHRM1) small molecule antagonists, cell-based qHTS assay (AID 1963588); note: nearly all actives have a fitted effect of over 40% in size; note: potency is the fitted concentration of half-maximal effect
Procedure, shortened: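 CHRM1-CHO calcium-flux assay, antagonist mode. Cells were seeded 18 h, dye-loaded 1 h at 37 C and given compound for 5 min at RT, then acetylcholine was added at 50nM. FDSS fluorescence was read 3 min; 15 concentrations, three runs.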

[12] = target: Muscarinic acetylcholine receptor M1 (Homo sapiens) (UniProt P11229); assay: Cholinergic receptor muscarinic 1 (CHRM1) small molecule agonists, cell-based qHTS assay (AID 1963589); note: nearly all actives have a fitted effect of over 35% in size
Procedure, shortened: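 CHO cells stably expressing human CHRM1, seeded 18 h at 37 C/5% CO2, dye-loaded 1 h at 37 C, then given compound in agonist mode; intracellular calcium fluorescence read kinetically at 1 s intervals. Fifteen concentrations, three independent runs.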

[13] = cAMP Responsive Elements (CRE) small molecule antagonists, cell-based qHTS assay (AID 1963591; active = well fitted inhibition curve with a large enough effect in the signal ratio in the repeat runs, not every such curve was filed as active; the % refers to the signal ratio)
Procedure, shortened: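 CRE-bla HEK293T cells were plated 18 h at 37 °C/5% CO2, pinned with compound in DMSO, then stimulated with NKH477 at 0.25 uM final for 3 h. LiveBLAzer B/G FRET substrate was added and plates incubated 2 h at room temperature.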

[14] = target: Beta-2 adrenergic receptor (Homo sapiens) (UniProt P07550); assay: Adrenergic beta2 receptor (ADRB2) small molecule antagonists, cell-based qHTS assay (AID 1963592); note: series mostly up to about 92 µM; nearly all actives have a fitted effect of over 50% in size
Procedure, shortened: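 Cells (CHO, stable ADRB2 overexpression) incubated 18-20hr at 37C; compounds added from DMSO; agonist mix (1nM isoproterenol, 100uM IBMX, 25uM Ro-20-1724) added; 0.5hr RT; d2-cAMP and anti-cAMP-cryptate added; 1hr RT; 665/615 nm read.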

[15] = target: Beta-2 adrenergic receptor (Homo sapiens) (UniProt P07550); assay: Adrenergic beta2 receptor (ADRB2) small molecule agonists, cell-based qHTS assay (AID 1963593); note: potency is the fitted concentration of half-maximal effect;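 for activation: CHO cells stably overexpressing human ADRB2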
Procedure, shortened: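 CHO cells stably over-expressing ADRB2 were plated overnight at 37C, then dosed with compounds plus a stimulation mix containing 100uM IBMX and 25uM Ro-20-1724 for 0.5hr at room temperature. cAMP was measured by HTRF competition, 1hr.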

[16] = target: D(2) dopamine receptor (Homo sapiens) (UniProt P14416); assay: Dopamine D2 receptor (DRD2) small molecule agonists, cell-based qHTS assay (AID 1963594); note: nearly all actives have a fitted effect of over 35% in size
Procedure, shortened: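 HEK293 cells stably expressing DRD2 were cultured 24 h at 37 C, then given Ro20-1724 (0.1 mM final) and compounds for 10 min at room temperature. NKH477 (200nM) was then added for 30 min. cAMP was read by HTRF.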

[17] = target: D(2) dopamine receptor (Homo sapiens) (UniProt P14416); assay: Dopamine D2 receptor (DRD2) small molecule antagonists, cell-based qHTS assay (AID 1963595; active = well fitted inhibition curve with a large enough effect in the signal ratio in the repeat runs, with a control signal flat; the % refers to the signal ratio)
Procedure, shortened: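 Stable D2 receptor HEK293 line, 24 h after seeding. Compound preincubated 10 min, then quinpirole (12 nM) with forskolin analogue NKH477 (200 nM), 30 min, room temperature. Detection by time-resolved FRET of cAMP.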

[18] = p53 small molecule agonists, cell-based qHTS assay with rat liver microsomes (AID 1963578)
Procedure, shortened: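 Metabolic activation is supplied by rat liver microsomes with NADPH (each 0.5 mg/mL final). p53RE-bla cells incubate with compound 16 h at 37 C; reporter activity is measured by LiveBLAzer fluorescence.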

[19] = p53 small molecule agonists, cell-based qHTS assay (AID 1963582; active = well fitted activation curve with a large enough effect in the signal ratio in the repeat runs, not every such curve was filed as active; the % refers to the signal ratio)
Procedure, shortened: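 p53RE-bla beta-lactamase reporter cells rested 5 h at 37 C/5% CO2, then received compounds in DMSO by pin transfer and were incubated 16 h at 37 C. LiveBLAzer B/G FRET substrate was loaded for 2 h at room temperature before fluorescence reading.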

[20] = cAMP Responsive Elements (CRE) small molecule agonists, cell-based qHTS assay (AID 1963590)
Procedure, shortened: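 CRE-bla HEK 293T cells in DMEM with 10% dialyzed FBS, NEAA, pyruvate and 25 mM HEPES were plated 18 h at 37 C/5% CO2, then exposed to compounds in DMSO for 3 h before LiveBLAzer B/G FRET substrate addition.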

Chain of Muscarinic acetylcholine receptor M1 (Homo sapiens) (P11229 whole entry, looked up): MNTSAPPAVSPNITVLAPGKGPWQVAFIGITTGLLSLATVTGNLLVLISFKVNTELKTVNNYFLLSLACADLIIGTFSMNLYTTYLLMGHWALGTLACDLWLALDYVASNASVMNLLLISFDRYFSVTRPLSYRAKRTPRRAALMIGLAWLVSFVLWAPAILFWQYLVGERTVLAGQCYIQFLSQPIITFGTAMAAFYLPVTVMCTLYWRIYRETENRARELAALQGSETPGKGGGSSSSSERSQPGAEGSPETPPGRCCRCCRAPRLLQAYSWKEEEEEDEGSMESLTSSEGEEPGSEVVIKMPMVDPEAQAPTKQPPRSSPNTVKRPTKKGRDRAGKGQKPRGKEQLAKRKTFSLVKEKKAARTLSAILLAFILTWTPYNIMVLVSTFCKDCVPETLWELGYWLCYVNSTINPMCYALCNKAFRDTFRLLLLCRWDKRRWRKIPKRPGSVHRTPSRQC
Chain of Beta-2 adrenergic receptor (Homo sapiens) (P07550 whole entry, looked up): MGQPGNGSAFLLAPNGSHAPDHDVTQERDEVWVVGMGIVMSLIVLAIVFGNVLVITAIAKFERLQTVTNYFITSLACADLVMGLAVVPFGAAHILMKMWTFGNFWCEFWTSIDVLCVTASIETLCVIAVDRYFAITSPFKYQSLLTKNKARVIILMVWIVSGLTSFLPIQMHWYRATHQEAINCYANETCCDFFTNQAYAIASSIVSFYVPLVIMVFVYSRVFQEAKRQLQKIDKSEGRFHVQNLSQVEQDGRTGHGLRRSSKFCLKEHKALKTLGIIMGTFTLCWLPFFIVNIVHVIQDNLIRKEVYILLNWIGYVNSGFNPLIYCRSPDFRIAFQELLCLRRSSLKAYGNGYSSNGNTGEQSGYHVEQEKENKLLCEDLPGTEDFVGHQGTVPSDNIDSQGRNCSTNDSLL
Chain of Gonadotropin-releasing hormone receptor (Homo sapiens) (P30968 whole entry, looked up): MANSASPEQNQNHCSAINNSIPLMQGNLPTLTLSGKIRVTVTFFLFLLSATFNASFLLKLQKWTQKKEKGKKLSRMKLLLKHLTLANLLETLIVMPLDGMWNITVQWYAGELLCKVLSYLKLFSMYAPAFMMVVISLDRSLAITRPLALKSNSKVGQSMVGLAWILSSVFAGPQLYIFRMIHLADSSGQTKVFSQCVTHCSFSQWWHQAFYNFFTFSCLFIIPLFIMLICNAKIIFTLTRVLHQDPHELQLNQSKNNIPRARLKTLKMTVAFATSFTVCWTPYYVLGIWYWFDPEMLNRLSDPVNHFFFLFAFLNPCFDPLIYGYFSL
Chain of KiSS-1 receptor (Homo sapiens) (Q969F8 whole entry, looked up): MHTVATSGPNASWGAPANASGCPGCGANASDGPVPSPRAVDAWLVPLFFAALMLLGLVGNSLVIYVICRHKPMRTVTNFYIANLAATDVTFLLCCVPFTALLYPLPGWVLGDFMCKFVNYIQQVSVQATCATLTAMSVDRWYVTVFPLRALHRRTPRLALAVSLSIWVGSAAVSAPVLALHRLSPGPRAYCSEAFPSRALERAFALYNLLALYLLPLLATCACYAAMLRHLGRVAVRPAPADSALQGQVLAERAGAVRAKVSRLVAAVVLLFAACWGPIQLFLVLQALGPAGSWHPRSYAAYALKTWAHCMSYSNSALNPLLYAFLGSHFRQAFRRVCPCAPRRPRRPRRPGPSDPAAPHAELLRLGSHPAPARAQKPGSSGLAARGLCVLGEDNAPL
Chain of 5-hydroxytryptamine receptor 2A (Homo sapiens) (P28223 whole entry, looked up): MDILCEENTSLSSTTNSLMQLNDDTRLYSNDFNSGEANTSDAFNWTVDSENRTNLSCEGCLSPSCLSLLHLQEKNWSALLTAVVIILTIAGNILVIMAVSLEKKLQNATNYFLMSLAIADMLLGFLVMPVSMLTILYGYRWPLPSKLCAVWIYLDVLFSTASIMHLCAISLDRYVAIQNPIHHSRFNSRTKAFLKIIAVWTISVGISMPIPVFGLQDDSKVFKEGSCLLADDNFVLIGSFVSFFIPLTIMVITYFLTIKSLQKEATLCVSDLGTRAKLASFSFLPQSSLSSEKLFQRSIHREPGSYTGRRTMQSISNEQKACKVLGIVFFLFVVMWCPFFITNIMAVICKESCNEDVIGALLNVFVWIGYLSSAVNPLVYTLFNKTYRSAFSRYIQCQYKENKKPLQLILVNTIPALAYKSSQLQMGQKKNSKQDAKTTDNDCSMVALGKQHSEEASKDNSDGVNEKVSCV
Chain of D(2) dopamine receptor (Homo sapiens) (P14416 whole entry, looked up): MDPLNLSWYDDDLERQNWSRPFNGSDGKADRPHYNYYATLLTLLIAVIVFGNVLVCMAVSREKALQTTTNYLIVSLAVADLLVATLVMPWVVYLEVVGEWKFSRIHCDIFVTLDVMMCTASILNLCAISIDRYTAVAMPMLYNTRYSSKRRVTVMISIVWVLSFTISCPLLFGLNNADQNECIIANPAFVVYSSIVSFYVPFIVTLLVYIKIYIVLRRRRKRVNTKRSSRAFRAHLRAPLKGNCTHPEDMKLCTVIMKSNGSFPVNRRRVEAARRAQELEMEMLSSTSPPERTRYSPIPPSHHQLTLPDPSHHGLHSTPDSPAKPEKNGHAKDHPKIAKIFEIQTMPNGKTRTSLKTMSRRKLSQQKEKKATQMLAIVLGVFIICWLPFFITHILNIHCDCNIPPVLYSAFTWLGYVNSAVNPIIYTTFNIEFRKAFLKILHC

## O=C(O)c1cc2ccccc2cc1O
[1]
  Potency: inactive
[2]
  Potency: inactive
[3]
  Potency: inactive
[4]
  Potency: inactive
[5]
  Potency: inactive
[6]
  Potency: inactive
[7]
  Potency: inactive
[8]
  Potency: inactive
[9]
  Potency: inactive
[10]
  Potency: inactive
[11]
  Potency: inactive
[12]
  Potency: inactive
[13]
  Potency: inactive
[14]
  Potency: inactive
[15]
  Potency: inactive
[16]
  Potency: inactive
[17]
  Potency: inactive

## O=Cc1ccccc1C=O
[1]
  Potency: 61.1 µM (active) and inactive
[2]
  Potency: 24.3 µM (active) and inactive
[3]
  Potency: inactive
[4]
  Potency: inactive
[5]
  Potency: inactive
[6]
  Potency: inactive
[7]
  Potency: inactive
[8]
  Potency: inactive
[9]
  Potency: inactive
[10]
  Potency: inactive
[11]
  Potency: 42.1 µM (active) and inactive
[12]
  Potency: inactive
[13]
  Potency: inactive
[14]
  Potency: inactive
[15]
  Potency: 43.3 µM (active)
[16]
  Potency: inactive
[17]
  Potency: inactive

## CCOC(=O)NCCC[Si](OCC)(OCC)OCC
[1]
  Potency: inactive
[2]
  Potency: inactive
[3]
  Potency: inactive
[4]
  Potency: inactive
[5]
  Potency: inactive
[18]
  Potency: inactive
[6]
  Potency: inactive
[8]
  Potency: inactive
[19]
  Potency: inactive
[9]
  Potency: inactive
[10]
  Potency: inactive
[11]
  Potency: inactive
[20]
  Potency: inactive
[13]
  Potency: inactive
[14]
  Potency: inactive
[15]
  Potency: inactive
[16]
  Potency: inactive
[17]
  Potency: inactive

## Cc1ccc(C(C)c2ccc(C)c(C)c2)cc1C
[1]
  Potency: inactive
[2]
  Potency: inactive
[3]
  Potency: inactive
[4]
  Potency: inactive
[5]
  Potency: inactive
[18]
  Potency: inactive
[6]
  Potency: inactive
[8]
  Potency: inactive
[19]
  Potency: inactive
[9]
  Potency: inactive
[10]
  Potency: inactive
[11]
  Potency: inactive
[12]
  Potency: inactive
[20]
  Potency: inactive
[13]
  Potency: inactive
[15]
  Potency: inactive
[16]
  Potency: inactive
[17]
  Potency: inactive

## C1CCC2OC2C1 (stereo not drawn)
[1]
  Potency: inactive
[2]
  Potency: inactive
[3]
  Potency: inactive
[4]
  Potency: inactive
[5]
  Potency: inactive
[6]
  Potency: inactive
[7]
  Potency: inactive
[8]
  Potency: inactive
[19]
  Potency: inactive
[9]
  Potency: inactive
[10]
  Potency: inactive
[11]
  Potency: inactive
[12]
  Potency: inactive
[20]
  Potency: inactive
[14]
  Potency: inactive
[16]
  Potency: inactive
[17]
  Potency: inactive

## CCCCCCCCCCCCCCCCI
[1]
  activity change, negative = cytotoxicity: 1.33% [at 19 µM] (inactive)
[2]
  activity, positive = activation: -9.58% [at 19 µM] (inactive)
[3]
  activity change: 0.684% [at 11.8 µM, stronger effect = higher value] (inactive)
[4]
  activation: 7.41% [at 15.8 µM] (inactive)
[5]
  activation: 2.83% [at 11.8 µM] (inactive)
[6]
  activity change, negative = cytotoxicity: 1.61% [at 13.5 µM] (inactive)
[7]
  activity change, negative = cytotoxicity: -2.18% [at 13.5 µM] (inactive)
[8]
  activity change, negative = cytotoxicity: -8.29% [at 13.5 µM] (inactive)
[19]
  activation: -4.93% [at 13.5 µM] (inactive)
[9]
  activity, negative = inhibition: -0.251% [at 12.7 µM] (inactive)
[10]
  activation: -2.69% [at 15.9 µM] (inactive)
[11]
  activity, negative = inhibition: -11% [at 12.6 µM] (inactive)
[12]
  activation: 1.29% [at 15.8 µM] (inactive)
[20]
  activation: -1.28% [at 19 µM] (inactive)
[14]
  activity change, negative = inhibition: 0.138% [at 19 µM] (inactive)
[16]
  activation: 2.88% [at 19 µM] (inactive)
[17]
  activity change, negative = inhibition: -1.21% [at 18.9 µM] (inactive)

## Nc1nc(N)nc(-c2ccccc2)n1
[1]
  Potency: inactive
[2]
  Potency: inactive
[3]
  Potency: inactive
[4]
  Potency: inactive
[5]
  Potency: inactive
[6]
  Potency: inactive
[7]
  Potency: inactive
[8]
  Potency: inactive
[9]
  Potency: inactive
[10]
  Potency: inactive
[11]
  Potency: inactive
[12]
  Potency: inactive
[20]
  Potency: inactive
[14]
  Potency: inactive
[16]
  Potency: inactive
[17]
  Potency: inactive

## O=C1OC[C@H](Cc2cccc(O)c2)[C@H]1Cc1cccc(O)c1
[1]
  Potency: inactive
[2]
  Potency: inactive
[3]
  Potency: inactive
[4]
  Potency: inactive
[5]
  Potency: inactive
[18]
  Potency: inactive
[6]
  Potency: inactive
[8]
  Potency: inactive
[19]
  Potency: inactive
[9]
  Potency: inactive
[11]
  Potency: inactive
[12]
  Potency: inactive
[20]
  Potency: inactive
[13]
  Potency: inactive
[14]
  Potency: inactive
[15]
  Potency: inactive
[16]
  Potency: inactive
[17]
  Potency: inactive
